# Where a name gives a salt, the structure may show the parent alone.
# Legend:
# Assay in all cases: thermal shift delta Tm vs DMSO control; higher = stronger stabilization (binding)
# Conditions in all cases: 12.5 µM; protein concentration 2 µM
# LOC_OS02G45750-cb003 = tested on: LOC_OS02G45750-cb003
# Method in brief: (§1)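 Rice kinase domain constructs, made in E. coli and purified, were placed in 96-well plates at 2 μM in 19.5 μl of 100 mM potassium phosphate pH 7.5, 150 mM NaCl, 10% glycerol and 5 × SYPRO Orange, with compound in DMSO. A temperature ramp from 25°C to 95°C at 0.05°C/s was used for differential scanning fluorimetry. The melting temperature shift is a triplicate mean compared with DMSO-only protein, derived from Boltzmann fits.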
# LOC_OS02G54510-cb004 = tested on: LOC_OS02G54510-cb004
# Method in brief: as §1
# LOC_OS03G04050-cb001 = tested on: LOC_OS03G04050-cb001
# Method in brief: as §1
# LOC_OS03G12390-cb001 = tested on: LOC_OS03G12390-cb001
# Method in brief: as §1
# LOC_OS03G27990-cb004 = tested on: LOC_OS03G27990-cb004
# Method in brief: as §1
# LOC_OS03G50450-cb001 = tested on: LOC_OS03G50450-cb001
# Method in brief: as §1
# LOC_OS03G50810-cb003 = tested on: LOC_OS03G50810-cb003
# Method in brief: as §1
# LOC_OS04G35114-cb001 = tested on: LOC_OS04G35114-cb001
# Method in brief: as §1
# LOC_OS04G38480-cb003 = tested on: T1, LOC_OS04G38480-cb003
# T1 sequence (whole entry): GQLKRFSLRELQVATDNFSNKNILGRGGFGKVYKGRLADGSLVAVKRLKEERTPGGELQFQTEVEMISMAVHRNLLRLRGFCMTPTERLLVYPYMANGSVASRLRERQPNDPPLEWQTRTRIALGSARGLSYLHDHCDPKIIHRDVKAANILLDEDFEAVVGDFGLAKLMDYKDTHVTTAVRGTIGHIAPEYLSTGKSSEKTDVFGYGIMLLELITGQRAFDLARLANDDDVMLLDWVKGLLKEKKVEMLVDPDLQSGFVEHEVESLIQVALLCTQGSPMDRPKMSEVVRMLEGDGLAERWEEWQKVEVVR
# Method in brief: as §1
# LOC_OS04G41100-cb001 = tested on: T2, LOC_OS04G41100-cb001
# T2 sequence (whole entry): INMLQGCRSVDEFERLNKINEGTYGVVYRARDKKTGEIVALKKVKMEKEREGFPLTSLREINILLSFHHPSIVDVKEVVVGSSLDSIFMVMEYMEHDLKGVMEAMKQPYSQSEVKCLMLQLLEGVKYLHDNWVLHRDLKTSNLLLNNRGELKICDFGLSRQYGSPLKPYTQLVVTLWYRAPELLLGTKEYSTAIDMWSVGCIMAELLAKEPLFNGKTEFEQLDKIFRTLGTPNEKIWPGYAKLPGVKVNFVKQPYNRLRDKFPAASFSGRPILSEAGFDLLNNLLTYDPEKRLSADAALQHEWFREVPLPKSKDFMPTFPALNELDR
# Method in brief: as §1
# 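Also: purified Escherichia coli-expressed rice kinase domain construct.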
Structure (SMILES),thermal shift delta Tm (LOC_OS02G45750-cb003),thermal shift delta Tm (LOC_OS02G54510-cb004),thermal shift delta Tm (LOC_OS03G04050-cb001),thermal shift delta Tm (LOC_OS03G12390-cb001),thermal shift delta Tm (LOC_OS03G27990-cb004),thermal shift delta Tm (LOC_OS03G50450-cb001),thermal shift delta Tm (LOC_OS03G50810-cb003),thermal shift delta Tm (LOC_OS04G35114-cb001),thermal shift delta Tm (LOC_OS04G38480-cb003),thermal shift delta Tm (LOC_OS04G41100-cb001)
CC[C@@](C)(Nc1ccnc(-c2c[nH]c3ncccc23)n1)C(=O)NCC(F)(F)F [Decernotinib (VX-509)],1.82 °C,0.32 °C,0.47 °C,0.52 °C,0.33 °C,0.54 °C,1.35 °C,1.32 °C,3.52 °C,0.25 °C
CC(=O)Nc1nc(C)c(-c2ccc(Cl)c(S(=O)(=O)NCCO)c2)s1,1.06 °C,0.31 °C,0.56 °C,0.64 °C,0.19 °C,0.73 °C,0.75 °C,1.53 °C,0.78 °C,0.77 °C
Cc1cc(Nc2nc(N[C@@H](C)c3ncc(F)cn3)ncc2Cl)[nH]n1,3.59 °C,2.58 °C,0.1 °C,5.26 °C,0.82 °C,2.31 °C,3.08 °C,1.86 °C,2.03 °C,0.47 °C
CNC(=O)CN1CCC(Oc2cc3c(Nc4cccc(Cl)c4F)ncnc3cc2OC)CC1 [Sapitinib (AZD8931)],0.58 °C,0.5 °C,-0.02 °C,0.79 °C,0.05 °C,0.05 °C,0.22 °C,3.22 °C,0.11 °C,0.35 °C
O=C1NC(=O)/C(=C/c2cccc(C(F)(F)F)c2)S1,0.26 °C,0.26 °C,0.76 °C,0.17 °C,0.26 °C,0.29 °C,0.08 °C,0.62 °C,-0.19 °C,0.43 °C
COc1cc(N2CCC(N)CC2)ccc1Nc1ncc(Cl)c(-c2c[nH]c3ccccc23)n1,2.46 °C,1.23 °C,0.85 °C,14.1 °C,5.3 °C,8.66 °C,6.42 °C,3.73 °C,4.68 °C,1.54 °C
COc1ccc(Oc2cc(NCCC(F)(F)F)c3ncc(-c4ccc(C(=O)NC5CC5)c(C)c4)n3n2)c(F)c1F,0.77 °C,0.01 °C,0.48 °C,0.31 °C,0.55 °C,0.46 °C,1.7 °C,1.1 °C,1.64 °C,0.4 °C
O=C1NCCc2[nH]c(-c3ccncc3)cc21,0.39 °C,0.14 °C,0.37 °C,3.14 °C,0.51 °C,0.87 °C,0.45 °C,0.84 °C,0.45 °C,1.14 °C
Cc1cc(Nc2cc(N3CCN(C)CC3)nc(/C=C/c3ccccc3)n2)n[nH]1,4.69 °C,2.74 °C,0.21 °C,4.05 °C,2.48 °C,8.43 °C,7.16 °C,6.22 °C,1.95 °C,1.86 °C
CCN1C(=O)CNc2ncc(-c3ccc(-c4nc[nH]n4)nc3C)nc21,1.71 °C,-0.29 °C,-0.03 °C,-0.17 °C,-0.12 °C,-0.24 °C,-0.05 °C,0.7 °C,0.95 °C,-0.13 °C
Oc1ccc(Nc2nc(-c3ccc(Cl)cc3)cs2)cc1,0.87 °C,-1.06 °C,1.13 °C,1.19 °C,1.07 °C,1.19 °C,1.34 °C,2.45 °C,-1.18 °C,0.69 °C
COC(=O)[C@]12CCC(C)(C)C[C@H]1[C@H]1C(=O)C=C3[C@@]4(C)C=C(C#N)C(=O)C(C)(C)[C@@H]4CC[C@@]3(C)[C@]1(C)CC2 [Bardoxolone Methyl],0.78 °C,-3.73 °C,-0.12 °C,-11.6 °C,-4.29 °C,-0.95 °C,-3.78 °C,-4.61 °C,-6.53 °C,-1.7 °C
O=C(Nc1cccc(Cl)c1)Nc1ncc(CCNc2ncnc3ccsc23)s1 [SNS-314 Mesylate],0.93 °C,0.38 °C,1.02 °C,1.77 °C,0.36 °C,0.82 °C,0.75 °C,1.73 °C,2.48 °C,1.12 °C
COc1cc2c(c(OC)c1OC)-c1c(cc3c(c1OC)OCO3)CC(C)C(C)C2 (stereo not drawn) [Schisandrin B (Sch B)],-0.1 °C,-0.01 °C,0.81 °C,0.12 °C,0.05 °C,0.76 °C,0.12 °C,0.63 °C,0.75 °C,0.48 °C
COCCOc1cnc2ccn([C@H](C)c3nnc4c(F)cc(-c5cnn(C)c5)cn34)c(=O)c2c1,1.08 °C,-0.12 °C,0.22 °C,-0.12 °C,0.2 °C,0.05 °C,-0.09 °C,0.69 °C,0.41 °C,0.65 °C
FC(F)(F)c1ccc(CNc2ccc(Cc3c[nH]c4ncc(Cl)cc34)cn2)cn1 [Pexidartinib (PLX3397)],6.87 °C,0.69 °C,0.27 °C,2.08 °C,0.52 °C,0.54 °C,1.63 °C,9.82 °C,4.16 °C,0.51 °C
CCc1ccc(/C=C2/SC(=S)NC2=O)cc1,-0.48 °C,0.83 °C,1.24 °C,1.18 °C,0.83 °C,0.26 °C,0.48 °C,1.2 °C,1.19 °C,0.36 °C
Cc1nc2c(-c3cnc(N)nc3)nc(N3CCOCC3)nc2n1C(C)C,0.88 °C,0.46 °C,0.51 °C,0.59 °C,0.15 °C,0.73 °C,0.44 °C,1.59 °C,–,–
COC(=O)N[C@@H](C)CNc1nccc(-c2cn(C(C)C)nc2-c2cc(Cl)cc(NS(C)(=O)=O)c2F)n1 [Encorafenib (LGX818)],0.44 °C,-0.06 °C,0.22 °C,-0.2 °C,0.34 °C,0.01 °C,0.12 °C,0.62 °C,0.49 °C,1.63 °C
CCCNC(=O)c1cn2ncnc(Nc3cc(C(=O)NC4CC4)ccc3C)c2c1C,0.71 °C,0.18 °C,0.45 °C,-0.14 °C,0.24 °C,0.49 °C,0.26 °C,0.65 °C,0.42 °C,0.24 °C

# Reference: the supplement of paper PMC9694430
